Measured values published in a collection of fitness landscapes (doi:10.1016/j.celrep.2020.107928).
Over roughly 81,000 sequences, “one-hybrid fitness for binding NBS DNA” has its median near -0.1; the highest 2% begin near 0.36. This is one part of a sample in which the highest values are shown more often than they occur.

B1: Caulobacter ParB omega fusion; a variant is named by its letters at X, in order, B8GW30 (parent)
chain: MESVVVGEPGMSEGRRGLGRGLSALLGEVDAAPAQAPGEQLGGSREAPIEILQRNPDQPRRTFREEDLEDLSNSIREKGVLQPILVRPSPDTAGEYQIVAGERAWRAAQRAGLKTVPIMVRELDDLAVLEIGIIENVQRADLNVLEEALSYKVLMEKFERTQENIAQTIGKSXSHVANXMRLLXLPDEVQSYLVSGELTAXHARAIAAAADPVALAKQIIEGGLSVRETEALARKAPNLSAGKSKGGRPPRVKDTDTQALESDLSSVLGLDVSIDHRGSTGTLTITYATLEQLDDLCNRLTRGI

Variants of: B1
Assay: one-hybrid fitness for binding NBS DNA (the Noc-binding site; scaled: cognate 1, non-cognate 0); higher = stronger binding
Conditions: with NBS DNA site
In short: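 Values were rescaled so that cognate is 1 and non-cognate is 0. Each is a fitness, the log change in a variant's read ratio to wild type from Illumina reads of plasmids before and after selection, with three replicate libraries pooled and variants under 10 reads dropped. Selection of the Caulobacter ParB libraries, four specificity codons randomised, used E. coli USO with a HIS3 reporter, site 19 bp from the promoter, on M9-minus-histidine with 0.1 mM IPTG and 5 mM 3-AT for 48 hours at 37°C.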

| Variant | one-hybrid fitness for binding NBS DNA |
| --- | --- |
| YTVM | ≤ 0.2 |
| DLVK | ≤ 0.2 |
| HQPS | ≤ 0.2 |
| VMQT | ≤ 0.2 |
| SRLY | ≤ 0.2 |
| RIDV | ≤ 0.2 |
| AWTG | ≤ 0.2 |
| PYAQ | ≤ 0.2 |
| HRAG | ≤ 0.2 |
| RNYQ | ≤ 0.2 |
| RRDY | 0.306 |
| RRNY | 0.589 |
| RCNY | 0.221 |
| RRRY | 0.798 |
| RRYY | 0.349 |
| RCRY | 0.363 |
| WRPY | ≤ 0.2 |
| LPLQ | ≤ 0.2 |
| QRKR | 1.08 |
| NRKR | 0.309 |
| QWKR | 0.356 |
| QRVR | 0.839 |
| YQNG | ≤ 0.2 |
| TVTR | ≤ 0.2 |
| LWNE | ≤ 0.2 |
| YAMR | ≤ 0.2 |

| Variant | one-hybrid fitness for binding NBS DNA |
| --- | --- |
| YPHD | ≤ 0.2 |
| LNNS | ≤ 0.2 |
| RSGW | ≤ 0.2 |
| YQIT | ≤ 0.2 |
| RFAL | ≤ 0.2 |
| AGTL | ≤ 0.2 |
| QHVN | ≤ 0.2 |
| QHKP | 0.255 |
| QHKF | 0.297 |
| QHDH | ≤ 0.2 |
| QHKQ | 0.404 |
| QHKH | 0.546 |
| QHKD | ≤ 0.2 |
| QHKS | 0.655 |
| QHKN | 0.427 |
| QHVQ | 0.283 |
| QHYQ | ≤ 0.2 |
| QHKG | 0.345 |
| KHEE | ≤ 0.2 |
| SFKI | ≤ 0.2 |
| QVDA | ≤ 0.2 |
| RIMY | ≤ 0.2 |
| HVLC | ≤ 0.2 |
| GDVT | ≤ 0.2 |
| GYMF | ≤ 0.2 |
| QQLD | ≤ 0.2 |

| Variant | one-hybrid fitness for binding NBS DNA |
| --- | --- |
| QQLT | 0.45 |
| QQWT | 0.44 |
| QQLN | ≤ 0.2 |
| NQRT | ≤ 0.2 |
| QQEI | ≤ 0.2 |
| QQET | 0.371 |
| KQRT | 0.225 |
| QQRT | 0.8 |
| QQES | 0.23 |
| KQWT | ≤ 0.2 |
| QQWC | ≤ 0.2 |
| FLTY | ≤ 0.2 |
| KTPC | ≤ 0.2 |
| PLQH | ≤ 0.2 |
| TATP | ≤ 0.2 |
| MRTF | ≤ 0.2 |
| QQQY | 0.247 |
| QQGT | 0.475 |
| QQQM | ≤ 0.2 |
| QQHC | ≤ 0.2 |
| DQYT | ≤ 0.2 |
| QQHM | ≤ 0.2 |
| QQGM | 0.202 |
| QQYT | 0.473 |
